Eleven compounds from PubChem BioAssay (Tox21) can be followed below.

Inconclusive results are not listed. Unmarked numbers belong to inactive results. The source made the active and inactive calls. Unless noted, calls follow the shape of the dose curve; as a rule, active = well fitted curve in the direction sought with a large enough effect in the repeat runs; inconclusive = weak or mixed curves; inactive = no such curve, though single readings can be large; an effect the other way counts as inactive or inconclusive.

Test [1] is described as follows: qHTS assay to identify small molecule agonists of the peroxisome proliferator-activated receptor delta (PPARd) signaling pathway - cell viability counter screen (AID 743211). Also: nearly all actives have a fitted effect of over 55% in size. Also: potency is read from the fitted curve at half-maximal effect. The gist of the method: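 Luminescent ATP viability assay (CellTiter-Glo, 30 min RT) in UAS-bla HEK293H cells carrying the PPAR delta reporter construct, 3000 cells/well, after a 17 h compound treatment at 37 C.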

Test [2] deals with Peroxisome proliferator-activated receptor delta (Homo sapiens) (UniProt Q03181). As to the kind of experiment: qHTS assay to identify small molecule agonists of the peroxisome proliferator-activated receptor delta (PPARd) signaling pathway (AID 743212; calls by dose curve). The gist of the method:
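A PPARd-bla HEK293H line with beta-lactamase under an Upstream Activator Sequence is treated with compounds at 37 C. Substrate loading for 2 h at room temperature precedes the fluorescence measurement.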

Test [3] is described as follows: qHTS assay to identify small molecule antagonists of the peroxisome proliferator-activated receptor delta (PPARd) signaling pathway - cell viability counter screen (AID 743213). Also: nearly all actives have a fitted effect of over 50% in size. Also: potency is read from the fitted curve at half-maximal effect. The gist of the method: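 Same-well viability: cells pre-incubated 5 h, dosed with compound plus 300 nM L165041, kept 17 h at 37 C, FRET substrate 2 h RT, then CellTiter-Glo 30 min RT and luminescence.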

The target in test [4] is Peroxisome proliferator-activated receptor delta (Homo sapiens) (UniProt Q03181). Description: qHTS assay to identify small molecule antagonists of the peroxisome proliferator-activated receptor delta (PPARd) signaling pathway (AID 743215; active = well fitted inhibition curve with a large enough effect in the signal ratio in the repeat runs, not every such curve was filed as active; the % refers to the signal ratio;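 also: cells stimulated with agonist L165041 at 300 nM final during compound exposure; series mostly up to about 62 µM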). The method in brief: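 Inhibition of L165041-driven (300 nM final) PPARd signaling is scored in HEK293H UAS-bla cells. Exposure lasts 17 h at 37 C; beta-lactamase activity is then read by FRET substrate fluorescence after 2 h at room temperature.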

The target in test [5] is Bile acid receptor (Homo sapiens) (UniProt Q96RI1). Description: qHTS assay to identify small molecule antagonists of the farnesoid-X-receptor (FXR) signaling pathway (AID 743217; active = well fitted inhibition curve with a large enough effect in the signal ratio in the repeat runs, not every such curve was filed as active; the % refers to the signal ratio). The gist of the method: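 Antagonist mode against 50 uM (final) chenodeoxycholic acid stimulation in FXR-bla HEK 293T cells, 16 h at 37 °C. Inhibition detected as reduced beta-lactamase activity via LiveBLAzer B/G FRET fluorescence after 2 h at room temperature.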

A short description of test [6]: qHTS assay to identify small molecule agonists of the farnesoid-X-receptor (FXR) signaling pathway - cell viability counter screen (AID 743218). Also: nearly all actives have a fitted effect of over 45% in size. Also: potency is read from the fitted curve at half-maximal effect. The gist of the method: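 Cytotoxicity counter-screen run in parallel, same wells: FXR-UAS-bla HEK 293T cells dosed 16 h at 37 C, viability read by CellTiter-Glo luminescence after 30 min at room temperature.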
The target in test [7] is Bile acid receptor (Homo sapiens) (UniProt Q96RI1). As to the kind of experiment: qHTS assay to identify small molecule agonists of the farnesoid-X-receptor (FXR) signaling pathway (AID 743220; active = well fitted activation curve with a large enough effect in the signal ratio in the repeat runs, not every such curve was filed as active; the % refers to the signal ratio). The method in brief: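 Beta-lactamase reporter under UAS control in GeneBLAzer FXR HEK 293T cells (5000/well) measured with LiveBLAzer FRET substrate after 2 h at room temperature. Compound exposure lasted 16 h at 37C.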

Test [8] is described as follows: qHTS assay to identify small molecule antagonists of the farnesoid-X-receptor (FXR) signaling pathway - cell viability counter screen (AID 743221; active = well fitted cell-killing curve with a large enough effect in the repeat runs, not every such curve was filed as active; also: nearly all actives have a fitted effect of over 50% in size; also: potency is read from the fitted curve at half-maximal effect). The gist of the method:
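In GeneBLAzer FXR-UAS-bla HEK 293T cells stimulated with 50 uM chenodeoxycholic acid (final), compounds acted for 16 h at 37 C. Viability was assessed afterwards by CellTiter-Glo luminescence.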

The nature of test [9]: qHTS assay to identify small molecule agonists of the vitamin D receptor (VDR) signaling pathway - cell viability counter screen (AID 743224). Also: nearly all actives have a fitted effect of over 50% in size. Also: potency is read from the fitted curve at half-maximal effect. The method in brief:
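Viability is measured in the same wells as the VDR-bla reporter assay: after 16 h compound treatment and 2 h substrate loading, CellTiter-Glo is added and luminescence read 30 min later.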

The nature of test [10]: qHTS assay to identify small molecule antagonists of the vitamin D receptor (VDR) signaling pathway - cell viability counter screen (AID 743225). Also: nearly all actives have a fitted effect of over 50% in size. The gist of the method:
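Luminescent cell viability (CellTiter-Glo) in VDR-bla HEK 293T cells after 16 h compound exposure at 37C in the presence of 3 nM final 1-alpha,25-dihydroxy vitamin D3.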

Test [11] can be described thus: qHTS assay to identify small molecule agonists of the NFkB signaling pathway - cell viability counter screen (AID 1159515; calls by dose curve; also: series mostly up to about 61 µM; nearly all actives have a fitted effect of over 55% in size). The gist of the method: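 Multiplexed viability readout: after the 5 hr compound exposure and 1.5 hr FRET substrate step, CellTiter-Glo reagent went into the same NFkB-bla ME-180 wells; ATP luminescence was measured after 30 min at room temperature.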

Test [12] can be described thus: qHTS assay to identify small molecule agonists of the endoplasmic reticulum stress response signaling pathway - cell viability counter screen (AID 1159517; calls by dose curve). The gist of the method: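 CellTiter-Glo was added to wells already read for beta-lactamase FRET, and luminescence was recorded 30 min later. Cells: ESRE-bla HeLa, 1,500 per well, compound exposure 5 hr at 37 C.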

Test [13] can be described thus: qHTS assay to identify small molecule antagonists of the retinoid-related orphan receptor gamma (ROR-gamma) signaling pathway - cell viability counter screen (AID 1159520). Also: nearly all actives have a fitted effect of over 50% in size. Also: potency is read from the fitted curve at half-maximal effect. The gist of the method:
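Tet-on ROR gamma CHO cells (1,000/well) were plated 4 hr, given compounds in DMSO for 2 hr at 37 C, then induced with 1 uM final doxycycline for 16 hr. Viability was read as ATP by CellTiter-Glo luminescence after 30 min.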

In test [14] the target is Nuclear receptor ROR-gamma (Homo sapiens) (UniProt P51449). Description: qHTS assay to identify small molecule antagonists of the retinoid-related orphan receptor gamma (ROR-gamma) signaling pathway (AID 1159521; also: nearly all actives have a fitted effect of over 50% in size; also: potency is read from the fitted curve at half-maximal effect). The method in brief: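 CHO cells expressing RORγ under a TET-on promoter, luciferase under RORE control. Dox 1 uM final, 16 h; compounds added 2 h prior. Luminescence decrease measured.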

A short description of test [15]: qHTS assay to identify small molecule agonists of the AP-1 signaling pathway - cell viability counter screen (AID 1159525; calls by dose curve; also: nearly all actives have a fitted effect of over 55% in size). The gist of the method: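 ME-180 AP-1-bla, 2500 cells/well, Opti-MEM + 0.5% dialyzed FBS; overnight 37 °C; cpd 15-pt titration, 5 h 37 °C; CellTiter-Glo 30 min RT; luminescence read; normalised to TOAB and DMSO controls.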
Test [16] can be described thus: qHTS assay to identify small molecule agonists of the AP-1 signaling pathway (AID 1159526; calls by dose curve).
For test [17], the target named is Vitamin D3 receptor (Homo sapiens) (UniProt P11473). Description: qHTS assay to identify small molecule agonists of the vitamin D receptor (VDR) signaling pathway (AID 743222; calls by dose curve). The gist of the method: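 Quantitative HTS agonist-mode screen: compounds in DMSO were pin-transferred onto VDR-bla cells and incubated 16 h at 37C, 5% CO2. Reporter activity was detected with LiveBLAzer B/G FRET substrate after 2 h at room temperature.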

Test [18] shares this target. Description: qHTS assay to identify small molecule antagonists of the vitamin D receptor (VDR) signaling pathway (AID 743223; active = well fitted inhibition curve with a large enough effect in the signal ratio in the repeat runs, not every such curve was filed as active; the % refers to the signal ratio). The gist of the method: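 Agonist 1alpha,25-dihydroxyvitamin D3 (3 nM in well) was added with each compound to VDR-bla cells preincubated 4 h. Cells stood 16 h at 37C, then FRET substrate 2 h at room temperature; fluorescence intensity recorded.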

Test [19] can be described thus: qHTS assay to identify small molecule agonists of the endoplasmic reticulum stress response signaling pathway (AID 1159516; active = well fitted activation curve with a large enough effect in the signal ratio in the repeat runs, not every such curve was filed as active; the % refers to the signal ratio). The method in brief: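 Tox21 10K library screened in quantitative HTS format on ESRE-bla HeLa cells, a beta-lactamase reporter under ER stress response element control; 5 hr treatment, FRET read.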

Vitamin D3 receptor (Homo sapiens), sequence (P11473 whole entry, looked up): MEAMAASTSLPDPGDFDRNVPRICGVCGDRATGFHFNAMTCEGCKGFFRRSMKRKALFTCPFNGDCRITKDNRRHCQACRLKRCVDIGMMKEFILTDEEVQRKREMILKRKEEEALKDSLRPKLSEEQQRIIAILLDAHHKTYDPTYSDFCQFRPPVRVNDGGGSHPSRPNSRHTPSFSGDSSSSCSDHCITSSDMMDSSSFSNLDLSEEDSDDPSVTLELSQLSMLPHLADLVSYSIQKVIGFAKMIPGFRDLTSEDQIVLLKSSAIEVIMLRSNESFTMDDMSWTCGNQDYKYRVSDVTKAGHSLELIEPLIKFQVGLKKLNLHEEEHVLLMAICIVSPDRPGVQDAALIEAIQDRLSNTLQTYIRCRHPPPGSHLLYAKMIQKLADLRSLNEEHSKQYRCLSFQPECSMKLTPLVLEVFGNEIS
Bile acid receptor (Homo sapiens), sequence (Q96RI1 whole entry, looked up): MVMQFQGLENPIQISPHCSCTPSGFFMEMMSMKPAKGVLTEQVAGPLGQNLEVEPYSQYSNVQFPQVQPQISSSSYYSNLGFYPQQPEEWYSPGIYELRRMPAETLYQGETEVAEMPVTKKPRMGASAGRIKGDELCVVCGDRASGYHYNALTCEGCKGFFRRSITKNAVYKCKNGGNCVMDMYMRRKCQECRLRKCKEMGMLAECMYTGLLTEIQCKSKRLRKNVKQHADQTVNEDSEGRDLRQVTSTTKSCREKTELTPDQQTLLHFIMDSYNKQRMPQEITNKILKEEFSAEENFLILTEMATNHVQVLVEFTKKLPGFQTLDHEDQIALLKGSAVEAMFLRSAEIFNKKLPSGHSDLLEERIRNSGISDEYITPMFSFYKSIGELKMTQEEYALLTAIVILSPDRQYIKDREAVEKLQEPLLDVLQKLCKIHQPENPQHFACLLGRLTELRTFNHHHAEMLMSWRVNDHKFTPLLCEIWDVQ
Peroxisome proliferator-activated receptor delta (Homo sapiens), sequence (Q03181 whole entry, looked up): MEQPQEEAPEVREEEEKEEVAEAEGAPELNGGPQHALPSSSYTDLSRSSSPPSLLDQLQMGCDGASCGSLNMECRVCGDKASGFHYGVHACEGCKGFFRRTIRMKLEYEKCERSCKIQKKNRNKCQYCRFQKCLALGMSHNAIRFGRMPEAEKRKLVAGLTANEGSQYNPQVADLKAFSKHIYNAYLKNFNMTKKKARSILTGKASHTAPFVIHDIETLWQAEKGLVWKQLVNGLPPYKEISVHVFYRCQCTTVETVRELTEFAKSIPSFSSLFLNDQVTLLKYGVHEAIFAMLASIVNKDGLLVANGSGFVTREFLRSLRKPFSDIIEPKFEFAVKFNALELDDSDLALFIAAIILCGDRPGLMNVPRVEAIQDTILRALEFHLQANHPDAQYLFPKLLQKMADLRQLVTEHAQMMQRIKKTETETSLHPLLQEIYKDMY

For the compound `O=C(O)CCCc1c[nH]c2ccccc12`, the Potency entry in test [1], in test [3], in [4], in [6], in test [7] and in test [8] was “inactive” throughout. Besides, the Potency entry in [9], in test [10], in test [11], in [12], in test [13] and in [14] was “inactive” each time. Moreover, in [15], the Potency entry was “inactive”. The compound was called inactive in [2], in test [5] and in [16].
`CC12CC3CC(C)(C1)CC(N)(C3)C2`: the Potency entry in test [1], in test [3], in test [6], in test [8], in test [9] and in test [10] was “inactive” each time. The Potency result in [11], in test [12], in test [13], in test [14] and in test [15] was “inactive” throughout. Further, the compound was classed as inactive in test [17] and in [16].
For the compound `CCOCCC(=O)OCC`, the Potency entry in [1], in [3], in [4], in test [6], in test [8] and in test [9] was “inactive” each time. The Potency result in test [10], in test [11], in test [12], in [13] and in test [15] was “inactive” throughout. In addition, the call in [2], in [17], in [18] and in test [16] was inactive.
`Cc1ccc2c(c1[N+](=O)[O-])C(=O)c1ccccc1C2=O`: the Potency entry in test [1], in test [3], in [4], in [6], in test [8] and in test [9] was “inactive” each time. For the same compound, the Potency result in test [10], in test [11], in test [19], in test [13] and in [14] was “inactive” each time. The result in [2] and in test [17] was inactive.
As to `O=NN(CCCl)C(=O)NCCCl`, the Potency entry in [1], in [6], in [8], in test [10], in test [11] and in test [19] was “inactive” throughout. Moreover, the Potency result in test [13], in [14] and in test [15] was “inactive” each time. Besides, the result in [2] and in test [16] was inactive.
As for `CO[C@@H]1[C@@H](OC)[C@H](C)[C@@](O)(CC(=O)O)O[C@H]1[C@H](C)[C@H]1O[C@@]2(CC[C@@](C)([C@H]3CC[C@@](C)([C@@H]4O[C@@H]([C@H]5O[C@](C)(O)[C@H](C)C[C@@H]5C)C[C@@H]4OC4C[C@H](OC)[C@@H](OC)[C@H](C)O4)O3)O2)C[C@H](O)[C@H]1C` (stereo not given in full), the Potency in test [3] was 5.31 µM (active); in test [6], 9.44 µM (active); in [8] it was 9.44 µM (active); in test [9], 5.96 µM (active); in test [13], 9.44 µM (active); in test [14], 0.237 µM (active). Moreover, the Potency entry in test [7], in [11] and in test [19] was “inactive” throughout.
Take `Cc1ccc2c(c1)CCCN2`: the result in test [2] and in test [16] was inactive. Further, the Potency result in test [4], in test [8], in test [9], in [10], in [11] and in test [19] was “inactive” each time. The Potency result in [13], in test [14] and in [15] was “inactive” each time.
For the compound `CC(C)c1ccc(C(=O)N=C(N)N)cc1S(C)(=O)=O`, the Potency entry in test [1], in test [3], in [4], in test [6], in [8] and in test [9] was “inactive” throughout. Also, the Potency result in test [10], in test [11], in [12], in test [13], in [14] and in test [15] was “inactive” throughout. Besides, the result in test [2], in [17], in test [18] and in test [16] was inactive.
For `CC(=O)C(=O)CC(C)C`, the Potency entry in test [1], in test [3], in [4], in test [6], in [8] and in test [9] was “inactive” throughout. Besides, the Potency entry in test [10], in test [11], in test [19], in test [13] and in [15] was “inactive” throughout. Besides, the call in test [2], in [17], in [18] and in [16] was inactive.
With `CN(C)CC/C=C1\c2ccccc2Sc2ccc(Cl)cc21`, the Potency in test [1] was 29.8 µM (active); in [3], 13.3 µM (active); in [6], 23.7 µM (active). For the same compound, the Potency result in test [4], in test [19] and in test [15] was “inactive” in each case. Also, the compound was called inactive in [17] and in test [18].
With `COc1cc(OC)c2ccc(=O)oc2c1`, the Potency result in test [1], in test [3], in [6], in [8], in [9] and in test [10] was “inactive” each time. Also, the Potency entry in test [11], in [12], in test [13], in [14] and in [15] was “inactive” in each case. Besides, the outcome in test [2] and in test [16] was inactive.
